A short description of assay [1]: Wnt pathway potentiators raising nuclear beta-catenin – imaging, WNT3A-conditioned medium, mouse C2C12, NPC library, primary screen (AID 1117326; in the data active means nuclear beta-catenin stimulation mostly above about 4.2%, no sharp cut-off; inactive means mostly below about 10%). As to conditions: stronger effect = higher value.
Assay [2] is described as follows: stimulators of insulin release from INS-1E, primary screen, cell-based, 5 mM glucose, NPC library (AID 1117329;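 active means compound raises insulin release from rat beta cells at 5 mM glucose, no numeric limit stated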). The conditions noted are these: rat INS-1E insulin secretion, at 10 µM, stronger effect = higher value.
Assay [3] is described as follows: growth inhibition of GSK3B-pretreated HCT116 cells – cell-based, CellTiter-Glo, 0.2 to 20 µM (AID 1117336;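 active means compounds lowering colon cancer cell viability after pretreatment blocking the GSK3B kinase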). As to conditions: HCT116 viability after GSK3B inhibitor, at 20 µM, stronger effect = higher value. A general note: In ATP-based viability assays light output follows the ATP content of the culture.
The nature of assay [4]: inhibition of endothelial tube formation, primary screen, imaging, VEGF stimulated, CD31 staining, tube area, NPC library (AID 1117340;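 active means compound that reduces growth-factor-driven endothelial tube area in a mixed cell culture, no cutoff stated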). As to conditions: VEGF-stimulated ADSC/ECFC co-culture, at 10 µM, stronger effect = higher value.
The nature of assay [5]: GLP1 release stimulators, primary, NCI-H716, NPC library (AID 1117341;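 active means compound raises GLP1 secretion from the human gut endocrine cells, with no numeric limit stated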). The conditions noted are these: NCI-H716 cells, at 10 µM, stronger effect = higher value.
Assay [6] in a line: HCT116 colon cancer cell growth inhibition, primary screen, CellTiter-Glo luminescence, NPC library (AID 1117342;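 active means compounds that lower survival of HCT116 colon cancer cells in the luminescence readout, no numeric limit stated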). The conditions noted are these: at 20 µM (top of the series).
A short description of assay [7]: reduced SW480 viability measured with CellTiter-Glo, NPC library, primary (AID 1117343;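 active means compounds that lower viability of the colon cancer cells in the luminescence readout, with no numeric limit stated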). As to conditions: CellTiter-Glo luminescence; at 20 µM (top of the series) unless noted.
The nature of assay [8]: NPC library primary testing for decreased DLD-1 cell viability via CellTiter-Glo (AID 1117346;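 active means compounds that lower survival of DLD-1 colon cancer cells in the luminescence readout, no cutoff given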). As to conditions: DLD-1 viability, CellTiter-Glo luminescence; at 20 µM (top of the series).
A short description of assay [9]: EMT-state selective cytotoxicity in co-culture – imaging, PC-3E GFP, TEM4-18 mCherry, primary screen (AID 1345086;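 active means compounds killing one labelled cell type while sparing the other, by normalised counts and ratio limits, not self-fluorescent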;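 on all read-outs here: cells exposed to compound for 72 h before imaging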;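 on red/green cell ratio (normalised): normalised mesenchymal count divided by normalised epithelial count so high means epithelial killing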). As to conditions: PC-3E GFP / TEM4-18 mCherry co-culture, imaging cell counts, at 1 µM; for red/green cell ratio (normalised): actives lie on both sides, counts scaled to control wells, 1 = unselective.
The nature of assay [10]: viability loss with induced miR-34 in A549 – imaging, A549 dox-inducible miR-34, nuclei and caspase counts, primary screen (AID 1347080). The conditions noted are these: A549 miR-34 inducible, Hoechst nuclei count, 48 h.
A short description of assay [11]: MELAS cybrid and Rieske KO viability enhancers – cell-based, MELAS cybrids, Rieske KO mouse fibroblasts, CellTiter-Glo, primary screen (AID 1508586;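 active means mean z-score across replicates of 1.96 or higher in either the MELAS or the Rieske mutant cell line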;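 further: z relative to plate mean and SD of compound and empty wells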). As to conditions: low glucose.
Assay [12] deals with NAD(+) hydrolase SARM1 (Homo sapiens) (UniProt Q6SZW1). Kind of assay: blocking NAD cleavage by SARM1 SAM-TIR – cell lysate, NAD-Glo luminescence (AID 1508614;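 active means compound whose remaining NAD level is above about 45 nM, limit read from the data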). The conditions noted are these: SAM-TIR HEK293T lysate NADase, at 1 µM, stronger effect = higher value.
NAD(+) hydrolase SARM1 (Homo sapiens), sequence (Q6SZW1 whole entry, looked up): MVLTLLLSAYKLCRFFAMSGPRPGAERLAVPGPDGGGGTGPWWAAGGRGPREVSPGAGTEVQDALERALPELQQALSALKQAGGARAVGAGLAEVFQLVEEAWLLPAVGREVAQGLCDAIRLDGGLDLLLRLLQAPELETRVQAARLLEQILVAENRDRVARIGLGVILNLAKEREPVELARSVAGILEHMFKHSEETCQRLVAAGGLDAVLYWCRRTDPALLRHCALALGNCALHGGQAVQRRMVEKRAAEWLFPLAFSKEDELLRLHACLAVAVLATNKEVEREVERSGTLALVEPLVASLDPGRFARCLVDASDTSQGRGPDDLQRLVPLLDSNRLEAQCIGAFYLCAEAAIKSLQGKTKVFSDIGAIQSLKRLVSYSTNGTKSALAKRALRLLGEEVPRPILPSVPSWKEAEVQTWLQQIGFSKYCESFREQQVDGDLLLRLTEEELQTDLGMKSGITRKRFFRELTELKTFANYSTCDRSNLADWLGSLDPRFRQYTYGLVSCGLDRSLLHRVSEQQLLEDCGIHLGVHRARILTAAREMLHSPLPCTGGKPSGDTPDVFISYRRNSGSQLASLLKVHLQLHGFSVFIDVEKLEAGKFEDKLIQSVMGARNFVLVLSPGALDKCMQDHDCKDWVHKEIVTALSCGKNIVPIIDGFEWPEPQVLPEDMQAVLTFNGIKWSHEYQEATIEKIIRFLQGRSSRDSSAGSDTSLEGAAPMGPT
A short description of assay [13]: compounds altering viability of human ES cells (AID 493140; call rule not given here;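 further: cells exposed to compounds for four days before counting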). The conditions noted are these: human embryonic stem cell survival screen; stronger effect = higher value.
Assay [14] is described as follows: P. berghei load reduction in hepatocytes – cell-based, HepG2, luciferase luminescence, HepG2 viability, primary screen (AID 624349; in the data active means parasite load remaining mostly below about 12%, no sharp cut-off; inactive means mostly above about 10%;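 further: 100% = mean of DMSO negative control wells on the same plate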). As to conditions: P. berghei liver stage in HepG2, luciferase luminescence, concentration not given here; parasite load remaining: stronger effect = lower value; viability: measured here: HepG2 viability without parasites.
[15] abbreviates: measured here: epithelial PC-3E GFP cell survival.
The mark [16] stands for this setting: measured here: mesenchymal TEM4-18 mCherry cell survival.
Where [17] appears, read: stronger effect = lower value, cell number ratio, induced over uninduced.
Where [18] appears, read: measured here: relative caspase fold change +Dox/-Dox.
[19] abbreviates: measured here: total cells with miR-34 induction, stronger effect = lower value.
Where [20] appears, read: measured here: total cells without miR-34 induction.
The mark [21] stands for this setting: MELAS cybrid survival, CellTiter-Glo 48 h, stronger effect = higher value.
Where [22] appears, read: Rieske KO mouse fibroblast survival, CellTiter-Glo 72 h.

Several values for one entry are separate records, joined by “and”; a condition that tells them apart may be missing. Equal entries are not always repeated. Activity calls are given as the source filed them.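 How the source made its calls, unless noted: active means compounds whose cell count with miR-34 switched on is under 0.7 times the count with it off; inactive means the rest.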

As for `CN1C(CCl)Nc2cc(Cl)c(S(N)(=O)=O)cc2S1(=O)=O` (configuration not stated), the nuclear beta-catenin stimulation in assay [1] (at 10 µM) is -0.9% (inactive); in assay [1] (stimulation, at 2 µM), 1.3%. Besides, the insulin secretion stimulation in assay [2] is 2.3% (inactive). Further, the viability decrease in [3] was 0.4% (inactive). The tube area decrease in [4] is 3.9% (inactive). In addition, in [5], the GLP1 secretion stimulation was -2.1% (inactive). Besides, the inhibition of viability in assay [6] was -10.4% (inactive). The viability decrease (inhibition) is -2.9% (inactive) in assay [7] and -20.7% (inactive) in [8]. Also, in assay [9], the red/green cell ratio (normalised) was 0.93 (inactive). For the same compound, the normalised cell number in assay [9] (setting [15]) is 1.23; in assay [9] (setting [16]), 1.15. Further, the fold change was 0.914 (inactive) and 0.898 (inactive) in assay [10] (setting [17]); 1.08 and 0.519 in assay [10] (setting [18]). In addition, the cell count in assay [10] (setting [19]) is 8680 and 8370; in assay [10] (setting [20]) it was 9500 and 9310. The z-score was -0.258 (inactive) in [11] (setting [21]) and -0.124 in [11] (setting [22]). In addition, the remaining NAD in assay [12] is 10 nM (inactive).

With `O=S(=O)(O)NC1CCCCC1`, the nuclear beta-catenin stimulation in assay [1] (at 10 µM) is 0.2% (inactive); in [1] (stimulation, at 2 µM), 0.3%. Also, in assay [2], the insulin secretion stimulation was -1.6% (inactive). In addition, in assay [3], the viability decrease is -5.65% (inactive). The tube area decrease in [4] is -18.4% (inactive). In assay [5], the GLP1 secretion stimulation was -0.8% (inactive). For the same compound, the inhibition of viability in assay [6] is -5.4% (inactive). Besides, the values for the viability decrease (inhibition) in assay [7] and in assay [8] were 8.9% (inactive) and 1.3% (inactive), respectively. Also, the red/green cell ratio (normalised) in assay [9] is 0.89 (inactive). In addition, the results for the normalised cell number in [9] (setting [15]) and in [9] (setting [16]) were 0.95 and 0.84, respectively. Also, the fold change in assay [10] (setting [17]) was 0.883 (inactive) and 0.898 (inactive); in assay [10] (setting [18]) it was 0.921 and 0.472. The cell count in [10] (setting [19]) was 8650 and 7930; in assay [10] (setting [20]), 9790 and 8830. Besides, the z-score was -0.205 (inactive) in assay [11] (setting [21]) and -0.173 in assay [11] (setting [22]). Moreover, in assay [12], the remaining NAD was 10 nM (inactive).

For the compound `O=C(N/N=C/c1ccc([N+](=O)[O-])o1)c1ccc(O)cc1`, in assay [13], the survival is 8.5 (inactive). In addition, the parasite load remaining in [14] was -8.11% (inactive) and 25.6% (inactive). For the same compound, the viability (usually a read-out of living cells in per cent, often relative to untreated cells) in assay [14] was 21.5% and 60.5%. Also, the nuclear beta-catenin stimulation in assay [1] (at 10 µM) is 18.2% (inactive); in assay [1] (stimulation, at 2 µM) it was 2%. In addition, the insulin secretion stimulation in assay [2] was -3% (inactive). Also, the viability decrease in [3] was 99.5% (active). Further, the tube area decrease in assay [4] was 26.5% (inactive). In addition, the GLP1 secretion stimulation in assay [5] is 5.1% (inactive). For the same compound, the inhibition of viability in [6] was 102% (active). Also, the viability decrease (inhibition) is 67.8% (active) in [7] and 81.1% (active) in [8]. For the same compound, in [9], the red/green cell ratio (normalised) is 0.78 (inactive). The normalised cell number worked out at 1.11 in assay [9] (setting [15]) and 0.87 in assay [9] (setting [16]). Further, the fold change in assay [10] (setting [17]) was 0.844 (inactive); in [10] (setting [18]), 1.92. For the same compound, the cell count in assay [10] (setting [19]) was 3090; in [10] (setting [20]) it was 3660. Moreover, the z-score in assay [11] (setting [21]) was -3.44 (inactive); in assay [11] (setting [22]), -1.34. In addition, in assay [12], the remaining NAD is 10 nM (inactive).

Turning to `CCN(CC)CCc1nc(-c2ccccc2)no1`, the survival in assay [13] is 3.33 (inactive). For the same compound, the parasite load remaining in assay [14] is 66.5% (inactive). The viability in assay [14] came to 105%. Also, the nuclear beta-catenin stimulation in assay [1] (at 10 µM) is 2% (inactive); in [1] (stimulation, at 2 µM), 1.3%. Besides, the insulin secretion stimulation in assay [2] is -0.7% (inactive). The viability decrease in assay [3] is -19.4% (inactive). In assay [4], the tube area decrease is -1% (inactive). In assay [5], the GLP1 secretion stimulation is 3.1% (inactive). Also, the inhibition of viability in assay [6] is -2.53% (inactive). For the same compound, the viability decrease (inhibition) in assay [7] is 10% (inactive); in assay [8] it was -2.9% (inactive). Moreover, the red/green cell ratio (normalised) in assay [9] is 0.94 (inactive). The normalised cell number in assay [9] (setting [15]) was 1.14; in assay [9] (setting [16]) it was 1.07. Further, the fold change in assay [10] (setting [17]) is 0.948 (inactive) and 0.876 (inactive); in assay [10] (setting [18]), 0.926 and 0.982. For the same compound, the cell count was 8840 and 9090 in [10] (setting [19]); 9330 and 10400 in [10] (setting [20]). Further, the z-score in assay [11] (setting [21]) is 0.0836 (inactive); in assay [11] (setting [22]), -0.0837. Besides, the remaining NAD in assay [12] is 10 nM (inactive).

The values are drawn from PubChem BioAssay.
